From PubChem BioAssay
MPTP inh: mitochondrial permeability transition pore inhibitors, primary screen, biochemical, isolated mouse mitochondria, absorbance; Ca2+ swelling absorbance, 30 min; inhibition, % at 10 µM; actives 1.4% (n = 360,000); AID 602449, 2012;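 active means inhibition of 50% or more, scaled per plate between neutral and stimulator controls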;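 further: 0% = DMSO wells given calcium and 100% = 1 mM EGTA wells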
rCAG binder: binders of r(CAG) RNA repeats, primary screen, biochemical, fluorescence; actives 1.3% (n = 370,000); r(CAG) RNA repeat, TO-PRO-1 dye displacement fluorescence; inhibition, % at 3 µM; AID 651821, 2012;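 active means inhibition above the plate cutoff, the mean of all test compounds on that plate plus 3 SD, cut at about 35% in these data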;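 further: 0% = DMSO alone and 100% = 100 µM mitoxantrone as full dye displacement; higher means more dye released from RNA so lower well fluorescence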
KLK7 zymogen act: proKLK7 zymogen activators, primary screen, biochemical, fluorescence intensity; Kallikrein-7 (Homo sapiens), P49862; purified proKLK7, EDANS-DABCYL substrate fluorescence; 100% is mature enzyme control, 0% vehicle; activation, % at 7 µM; actives 0.9% (n = 370,000);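 active means activation above the mean of all tested compounds plus 3 SD, computed per campaign excluding outliers beyond control limits, cut at about 13% in these data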
ADAM10 inh: human ADAM10 inhibitors, primary screen, biochemical, QFRET, HTS. recombinant ADAM10, EDANS/DABCYL FRET peptide cleavage, 3 h. inhibition, % at 7 µM. actives 0.62% (n = 370,000). AID 720582, 2013;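 active means inhibition above a per-campaign cutoff equal to the mean of compounds falling between control-based bounds plus 3 SD, cut at about 20% in these data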;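 further: 0% = DMSO wells while the 100% control is not disclosed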
DSG3 Ab inh: inhibitors of pemphigus antibody binding to DSG3, primary screen, biochemical, bead-based, flow cytometry, scFv-GFP. binding (percent of control), % at 10 µM. actives 0.48% (n = 310,000). DSG3-coupled beads, scFv-anti-DSG3-GFP binding; active compounds read low;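 active means binding more than 3 SD below its plate's average and above zero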;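 further: hits lower antibody fragment binding to DSG3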
Target sequence (P32926 whole entry, looked up, the tested form may be a part): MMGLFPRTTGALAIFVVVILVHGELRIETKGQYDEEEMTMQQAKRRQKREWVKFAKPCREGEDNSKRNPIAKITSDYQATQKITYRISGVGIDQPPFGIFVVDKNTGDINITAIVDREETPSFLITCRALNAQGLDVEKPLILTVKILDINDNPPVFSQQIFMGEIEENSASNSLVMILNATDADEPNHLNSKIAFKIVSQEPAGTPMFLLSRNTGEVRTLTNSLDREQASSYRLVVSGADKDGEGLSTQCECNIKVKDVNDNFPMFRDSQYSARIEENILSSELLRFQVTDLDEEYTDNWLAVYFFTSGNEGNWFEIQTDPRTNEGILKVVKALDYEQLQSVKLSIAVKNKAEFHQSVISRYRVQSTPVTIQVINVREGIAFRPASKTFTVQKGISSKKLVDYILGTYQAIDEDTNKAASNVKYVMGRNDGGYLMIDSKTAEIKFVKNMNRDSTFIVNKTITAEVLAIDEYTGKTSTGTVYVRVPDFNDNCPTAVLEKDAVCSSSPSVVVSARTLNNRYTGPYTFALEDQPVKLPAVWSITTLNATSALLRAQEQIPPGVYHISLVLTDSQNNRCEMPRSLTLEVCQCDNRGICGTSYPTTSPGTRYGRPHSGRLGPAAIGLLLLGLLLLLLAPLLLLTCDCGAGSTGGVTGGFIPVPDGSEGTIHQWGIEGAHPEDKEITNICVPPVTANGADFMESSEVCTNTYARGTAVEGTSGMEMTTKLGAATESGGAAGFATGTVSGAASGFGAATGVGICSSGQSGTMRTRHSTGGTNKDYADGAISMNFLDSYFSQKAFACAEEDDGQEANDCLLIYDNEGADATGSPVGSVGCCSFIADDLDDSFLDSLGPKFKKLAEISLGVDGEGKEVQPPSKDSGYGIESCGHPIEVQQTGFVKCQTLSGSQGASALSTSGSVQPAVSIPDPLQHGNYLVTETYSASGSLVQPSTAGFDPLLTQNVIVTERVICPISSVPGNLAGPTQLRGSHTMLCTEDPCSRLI
ADAM17 inh: ADAM17 inhibitors, primary screen, biochemical, QFRET; Disintegrin and metalloproteinase domain-containing protein 17 (Homo sapiens), P78536; recombinant ADAM17, EDANS/DABCYL FRET peptide cleavage; inhibition, % at 6.95 µM; actives 0.83% (n = 370,000);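 active means inhibition above the mean of compounds lying between control limits plus 3 SD, set per campaign, cut at about 8.5% in these data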;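 further: 0% = DMSO-only wells as the low control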
rCAG binder conf: small molecules binding CAG repeat RNA – biochemical, fluorescence, confirmation; actives 70% (n = 4,300); inhibition, % at 3 µM; r(CAG) RNA repeat, TO-PRO-1 dye displacement fluorescence; shares compounds with rCAG binder;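 active means inhibition above a per-plate cutoff, the mean inhibition of sample wells plus 3 SD, cut at about 35% in these data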;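 further: loss of TO-PRO-1 fluorescence as compound displaces dye from 1x1 AA loop RNA; 0% = DMSO only wells and 100% = 100 µM mitoxantrone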
dCAG dye counter: displacement of TO-PRO-1 from CAG DNA duplex, counter-screen for rCAG RNA repeat binder project, biochemical, fluorescence, TO-PRO-1 dye, d(CAG) DNA oligo. d(CAG) DNA oligo TO-PRO-1 dye displacement. inhibition, % at 3 µM. shares compounds with rCAG binder. actives 94% (n = 4,300);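 active means inhibition above its plate's cutoff, the mean test-well inhibition plus 3 SD, cut at about 4.8% in these data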;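 further: 0% = DNA dye mix with DMSO and 100% = 100 µM mitoxantrone; hits displace the dye from DNA and so lower well fluorescence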
* hit, by the source's call; i = inactive; nt = not tested or not shown. This is a sample that favours compounds with a hit; in the whole collection about 4.7% have one here.

SMILES	MPTP inh	rCAG binder	KLK7 zymogen act	ADAM10 inh	DSG3 Ab inh	ADAM17 inh	rCAG binder conf	dCAG dye counter
O=C(COc1cc(Cl)ccc1Cl)Nc1nnc(C2CC2)s1	0	2	0	-4	99	-1	nt	nt
Cc1ccc(-n2c(SCC(=O)Nc3ccccc3-c3ccccc3)nnc2-c2cccs2)cc1	nt	5	-1	14	nt	5	nt	nt
COc1cccc(-c2nc(SCC(=O)Nc3nc(-c4ccccc4)c(C)s3)[nH]c(=O)c2C#N)c1	13	70*	1	2	111	1	92*	76*
NS(=O)(=O)c1ccc(NC(=O)c2ccc(S(=O)(=O)N3CCc4ccccc43)cc2)cc1	1	29	0	17	84	4	nt	nt
Cc1ccccc1S(=O)(=O)NC(=O)C1(C)CCN1C(=O)C1(c2ccc(Cl)cc2)CCC1 (centres undefined)	1	48*	0	-3	nt	0	37*	8.8*
Cc1cc(OCC(=O)NC(Cc2ccc(Cl)cc2)C(=O)O)c2c(C)c(C)c(=O)oc2c1 (centres undefined)	2	45*	3	i	nt	-142	42*	9.4*
COc1ccc(/C=C2\SC(=S)N(C(C(=O)O)c3ccccc3)C2=O)c(OC)c1 (centres undefined)	3	79*	0	2	99	0	79*	45*
COC(=O)c1cc(S(=O)(=O)N2CCN(c3ccc(C(C)=O)cc3)CC2)cn1C	-3	6	-1	-10	104	-6	nt	nt
O=C1NC(c2ccc(-c3ccccc3[N+](=O)[O-])o2)C(C(=O)c2ccccc2)C(O)(C(F)(F)F)N1 (centres undefined)	2	53*	0	2	86	0	1	0
C/C(=N/NC(=O)c1sc(NS(=O)(=O)c2ccccc2)nc1C)c1ccc(F)cc1	-1	84*	1	3	100	-1	49*	15*
COc1ccc(C=O)c(OCc2cn(CC(=O)c3ccc(O)cc3)nn2)c1	0	3	-1	-12	111	-2	nt	nt
O=C1NC(c2ccc3ccccc3c2)Nc2ccccc21 (centres undefined)	0	1	12	i	112	-252	nt	nt
CNC(=S)N/N=C/C1=CCC2CC1C2(C)C (centres undefined)	-6	-2	0	-2	97	-3	nt	nt
Cc1cc([N+](=O)[O-])ccc1NC(=O)Cc1ccc(F)cc1	3	-3	0	9	96	2	nt	nt
CN(c1ccc(OCC(=O)Nc2ccc(S(N)(=O)=O)cc2)cc1)S(=O)(=O)c1ccc(F)cc1	0	7	0	-3	105	-2	nt	nt
Cc1ccc(N(CC(O)Cn2c3ccccc3c3ccccc32)S(C)(=O)=O)cc1 (centres undefined)	2	6	0	19	118	5	nt	nt
O=C(Cc1cccc(NC(=O)C2CCCN(C(=O)CCc3ccccc3)C2)c1)Nc1cccc(C(=O)N2CCCCC2)c1 (centres undefined)	-1	6	1	-10	97	-5	nt	nt
CCC(C)[C@H](NC(=O)Nc1ccc(C)cc1C)C(=O)O (some centres undefined)	0	64*	0	0	96	-6	-1	-2
C=C1c2cccc(O)c2C(O)=C2C(=O)[C@]3(O)C(O)=C(C(N)=O)C(=O)[C@@H](N(C)C)[C@@H]3[C@@H](O)[C@H]12	5	85*	-8	-21	96	-3	24	9.8*
O=C(NCc1c(F)cccc1F)C1CCCN(c2ncccn2)C1 (centres undefined)	nt	-1	0	-37	nt	-13	nt	nt
C[C@@H]1C[C@H]2O[C@@H]2/C=C\C=C\C(=O)Cc2cc(O)cc(O)c2C(=O)O1	nt	1	4	-19	nt	-6	nt	nt
O=C(O)C(Cc1ccccc1)N1C(=O)c2c(Cl)c(Cl)c(Cl)c(Cl)c2C1=O (centres undefined)	8	51*	1	-3	nt	0	53*	17*
COc1ccc(CN2CCNC(=O)C2CC(=O)N(C)C2CCOCC2)cc1OC (centres undefined)	0	0	0	-15	98	-3	nt	nt
COc1ccc2ccccc2c1/C=N/NC(=O)c1cccc(Br)c1	4	17	-2	-5	102	1	nt	nt
COc1ccc2nc(-c3ccccc3)[nH]c2c1	0	1	3	i	102	-133	nt	nt
SMILES	MPTP inh	rCAG binder	KLK7 zymogen act	ADAM10 inh	DSG3 Ab inh	ADAM17 inh	rCAG binder conf	dCAG dye counter
Cc1noc(NS(=O)(=O)c2ccc(N/C=C\C(=O)c3ccc(Br)cc3)cc2)c1C	1	75*	-4	13	99	5	74*	39*
O=C(CNS(=O)(=O)c1ccccc1)N1CCN(c2ncccn2)CC1	nt	2	0	-18	nt	-4	nt	nt
O=C(O)CSc1cc(C(=O)c2ccccc2O)cn2c(=O)c3c4c(sc3nc12)CCCC4	8	47*	0	-6	90	-4	85*	61*
CC1CN(S(=O)(=O)c2ccc(C(=O)Nc3ccc(S(=O)(=O)Nc4nccs4)cc3)cc2)CC(C)O1 (centres undefined)	0	57*	0	8	97	3	65*	19*
Cc1ccc(N(CC(=O)Nc2ccc(Br)c(C)c2)S(=O)(=O)c2c(C)[nH]c(=O)[nH]c2=O)cc1	1	47*	0	-27	100	5	67*	23*
C[C@H]1C2CC(OC(=O)Nc3ccc(C(F)(F)F)cc3)C(C2)[C@H]2CCCCN21 (some centres undefined)	nt	1	0	-1	nt	0	nt	nt
COc1cc(/C=N/NC(=O)C(Cc2c[nH]c3ccccc23)NC(=O)OCc2ccccc2)cc([N+](=O)[O-])c1O (centres undefined)	4	83*	0	41*	94	9.1*	81*	47*
Cc1ccsc1CN(C)C(=O)C(NC(=O)c1cccc(S(=O)(=O)N2CCOCC2)c1)C(C)C (centres undefined)	-1	1	0	-10	90	1	nt	nt
CC(C)C[C@H]1COc2cc(Br)ccc2S(=O)(=O)N1Cc1cn(Cc2ccc(Cl)cc2)nn1	nt	0	0	-2	nt	-4	nt	nt
Cc1cccc(NS(=O)(=O)c2ccc(C)c(NS(=O)(=O)c3cccs3)c2)c1	-1	36*	0	-4	96	-4	28	7.9*
